Only some compounds are listed: those with a hit (about 2.9% of all), similar ones and a draw of the others.
MEKK2 mut-MEK5 = signal of MEK5 binding to mutant human MEKK2 PB1 domain; actives 0.35% (n = 290,000); bead flow cytometry, Alexa488-MEK5 binding to MEKK2 mutant; percent response, % at 10 µM; AID 1530; in the data active means percent response above about 24%, passing the limit was not always enough
CRFR2-BP ag = CRF-BP/CRF-R2 complex agonism. HEK293 CRF-R2/CRF-BP, calcium dye fluorescence (FLIPR); percent of saturating CRF peptide response. activation, % at 13.2 µM. actives 0.46% (n = 350,000). AID 588473;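 active means activation of at least 50%, plus an integration ratio under a set limit after plate pattern correction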
CRFBP-R2 block = CRF-BP/CRF-R2 complex antagonism. inhibition, % at 11.8 µM. HEK293 CRF-R2/CRF-BP, CRF-induced calcium fluorescence. AID 588475. actives 0.59% (n = 350,000);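 active means inhibition of the ligand-induced calcium signal above about 50% at the single tested concentration, limit read from the data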
MEKK3 PB1 HTS = MEKK3-MEK5 PB1 interaction, increase or decrease. actives 1.4% (n = 290,000). Q99759. bead-based flow cytometry, Alexa488-MEK5 binding to MEKK3; actives lie on both sides; 0 = blocked by unlabeled MEK5, 100 = vehicle. AID 1529. binding response (% of control), % at 10 µM;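 active means binding response more than 3 SD above or below the average of its plate-row segment, actives on both sides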;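 further: Alexa488 bead fluorescence after subtracting the streptavidin-only scavenger bead signal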
ABCB6 inh MLPCN = inhibitors of human ABC transporter ABCB6 | K562-ABCB6 porphyrin accumulation, flow cytometry, 1 h; hits give low values | fluorescence ratio to DMSO, % at 10 µM | actives 0.19% (n = 360,000) | AID 602162;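 active means fluorescence ratio to DMSO below 75%, the collection mean minus 3 SD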;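 further: signal is porphyrin accumulated inside mitochondria; lower ratio means ABCB6 inhibition with less porphyrin fluorescence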
Target sequence (Q9NP58 whole entry, looked up): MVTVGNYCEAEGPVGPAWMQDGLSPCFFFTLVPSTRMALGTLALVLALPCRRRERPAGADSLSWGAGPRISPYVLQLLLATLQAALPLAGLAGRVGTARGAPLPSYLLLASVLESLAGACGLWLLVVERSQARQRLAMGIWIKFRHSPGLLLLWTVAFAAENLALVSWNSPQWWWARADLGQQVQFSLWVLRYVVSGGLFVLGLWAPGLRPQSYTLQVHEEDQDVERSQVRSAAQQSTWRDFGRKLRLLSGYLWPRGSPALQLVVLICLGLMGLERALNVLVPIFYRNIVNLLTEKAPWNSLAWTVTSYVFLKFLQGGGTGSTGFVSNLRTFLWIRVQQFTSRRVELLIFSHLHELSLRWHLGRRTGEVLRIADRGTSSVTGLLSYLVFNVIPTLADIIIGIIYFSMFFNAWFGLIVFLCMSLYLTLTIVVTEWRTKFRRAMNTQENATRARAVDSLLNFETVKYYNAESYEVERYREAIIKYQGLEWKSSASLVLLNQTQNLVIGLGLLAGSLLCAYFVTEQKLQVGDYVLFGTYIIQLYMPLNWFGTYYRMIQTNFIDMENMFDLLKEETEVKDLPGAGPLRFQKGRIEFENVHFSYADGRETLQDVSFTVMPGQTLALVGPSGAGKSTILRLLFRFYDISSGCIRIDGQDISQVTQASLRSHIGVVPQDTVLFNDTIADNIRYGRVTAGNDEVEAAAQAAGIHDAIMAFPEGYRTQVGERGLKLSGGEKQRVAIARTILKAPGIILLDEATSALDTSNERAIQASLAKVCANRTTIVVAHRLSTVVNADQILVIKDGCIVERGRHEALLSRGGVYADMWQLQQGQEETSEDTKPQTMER
MEKK2wt PB1 HTS = raises or lowers MEK5 binding to wildtype human MEKK2 PB1 domain; Q9Y2U5; bead flow cytometry, Alexa488-MEK5 binding to MEKK2 WT; actives lie on both sides; binding response (% of control), % at 10 µM; actives 1.1% (n = 290,000); AID 1531; in the data active means binding response below about 67% or above about 130%
MEKK2wt confirm = raises or lowers MEK5 binding to wildtype human MEKK2, retest; shares compounds with MEKK3 PB1 HTS; bead flow cytometry, Alexa488-MEK5 binding to MEKK2 WT; actives lie on both sides; binding response (% of control), % at 10 µM; actives 2.4% (n = 5,900); AID 1892; in the data active means binding response below about 16% or above about 210%; inactive means in between
MEKK2mut-MEK5 = signal of MEK5 binding to mutant human MEKK2, retest. percent response, % at 10 µM. actives 2% (n = 5,900). shares compounds with MEKK3 PB1 HTS. bead flow cytometry, Alexa488-MEK5 binding to MEKK2 mutant; in the data active means percent response mostly above about 71%, no sharp cut-off; inactive means mostly below about 38%;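 further: higher means compound restores mutant binding toward wildtype level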
MEKK3 confirm = confirmation of inhibitors of MEK5 binding to human MEKK3; actives 1.8% (n = 5,900); bead flow cytometry, Alexa488-MEK5 binding to MEKK3; hits give low values; shares compounds with MEKK3 PB1 HTS; binding response (% of control), % at 10 µM; AID 1894;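 active means binding response below 72% of control, or above a set upper limit, though filed actives all read lower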
Numbers stand for hits; . = inactive; / = not tested or not shown; ! = not confirmed by another sample; [ ] = another dose, or the depositor's remark.

SMILES	MEKK2 mut-MEK5	CRFR2-BP ag	CRFBP-R2 block	MEKK3 PB1 HTS	ABCB6 inh MLPCN	MEKK2wt PB1 HTS	MEKK2wt confirm	MEKK2mut-MEK5	MEKK3 confirm
O=C1c2cccnc2C(Nc2ccc(Cl)cc2)N1Cc1cccs1 (stereo not given)	.	.	.	75.0[inhibitor]	.	54.0[inhibitor]	.	.	.
O=C(NCCC1=CCCCC1)C(=O)c1c[nH]c2ccccc12	.	.	.	133	.	.	.	.	.
COc1ccc(NC(=O)c2ccc3c(c2)OCO3)cc1	.	.	.	.	.	.	/	/	/
COc1cc(CNC(C)c2ccccc2)cc(Br)c1OCc1ccc(F)cc1 (stereo not given)	.	.	.	.	.	223.0	.	.	.
CC1(c2ccccc2)NC(=O)N(N)C1=O (stereo not given)	.	.	.	.	.	.	/	/	/
CCN(CC)C(=O)C1=C(C)N(CCCOC)C(=O)C(CC(=O)NC(c2ccccc2)c2ccccc2)C1 (stereo not given)	/	.	.	/	.	/	/	/	/
Cc1cc(C)c[n+](-c2[nH]c(=O)sc2/C=N/NC([S-])=Nc2ccccc2)c1	.	.	.	136	.	.	.	.	.
O=C(CN1C(=O)NC2(CCCC2)C1=O)NNC(=O)c1ccccc1F	/	.	.	/	.	/	/	/	/
COc1cc(OC)cc(C(=O)NCC(=O)OCC(=O)Nc2ccc(C)c(S(=O)(=O)N3CCOCC3)c2)c1	/	.	.	/	.	/	/	/	/
CC1=C(C(N)=O)C(c2ccc(Br)cc2)n2nc(CCCO)nc2N1 (stereo not given)	.	.	.	.	.	44[inhibitor]	.	.	.
COc1ccc(/C=N/NC(=O)CN(Cc2ccccc2)S(=O)(=O)c2ccc3c(c2)OCCO3)cc1	.	.	.	.	.	.	/	/	/
Cc1cccc(N2CCc3c2nc2ccc(Br)cc2c3N)c1	.	.	.	124.0	.	.	.	.	.
CC(=O)Nc1ccc(-c2sc(Nc3cccc4ccccc34)n[n+]2-c2ccccc2)cc1	.	.	.	.	.	159.0	.	.	.
COCCNC(=O)COc1ncnc2scc(-c3ccc(F)cc3)c12	.	.	.	143	.	.	.	.	.
Cc1ccc(C(=O)Nn2c(O)c(C=C3N=c4ccccc4=N3)sc2=S)cc1	.	.	.	.	.	39[inhibitor]	.	.	.
COc1cccc(NC(=O)c2ccc(NCCCN3CCC(C)CC3)c([N+](=O)[O-])c2)c1	.	.	.	.	.	.	/	/	/
Cc1cc(=O)n2c3ccccc3n(CC(O)CN3CCN(CCO)CC3)c2c1C#N (stereo not given)	.	.	.	.	.	.	/	/	/
COC(=O)c1c(NC(=O)CS(=O)(=O)c2ccccc2)sc(C)c1C	/	.	.	/	.	/	/	/	/
O=C(CSc1ccc(Cl)cc1)N1N=CCC1c1ccccc1 (stereo not given)	.	.	.	.	.	.	/	/	/
Cc1cc(NC(=O)CCN2CCN(C/C=C/c3ccccc3)CC2)ccc1Br	.	.	.	.	.	149.0	.	.	.
Cc1cccc(NC(=S)NCc2ccccn2)c1	.	.	.	.	.	.	/	/	/
CN(C)CCCN(C(=O)c1ccc(S(=O)(=O)N2CCc3ccccc3C2)cc1)c1nc2c(F)cc(F)cc2s1	/	.	.	/	.	/	/	/	/
COc1ccccc1C(=O)Nc1ccc2c(c1)nc(CN1CCN(C(C)=O)CC1)n2C	.	.	.	67.0[inhibitor]	.	.	.	.	.
COc1ccc(C)cc1S(=O)(=O)N1CCCCCC1	.	.	.	129	.	.	.	.	.
Cc1ccc(NC(=O)CCCN2C(=O)c3cccc4cccc(c34)C2=O)cc1	.	.	.	145.0	.	.	.	.	.
SMILES	MEKK2 mut-MEK5	CRFR2-BP ag	CRFBP-R2 block	MEKK3 PB1 HTS	ABCB6 inh MLPCN	MEKK2wt PB1 HTS	MEKK2wt confirm	MEKK2mut-MEK5	MEKK3 confirm
CCC(C)(C)n1nnnc1C(c1cc(OC)ccc1OC)N1CCN(Cc2ccccc2)CC1 (stereo not given)	.	.	.	.	.	.	/	/	/
Cc1cccc(C(=O)OCc2cnc(Cl)s2)c1	.	.	.	15.0[inhibitor]	.	25.0[inhibitor]	.	.	.
COc1cccc2sc(N(CCCN(C)C)C(=O)c3ccc(S(=O)(=O)N4CCCc5ccccc54)cc3)nc12	38.0	.	.	.	.	187.0	.	.	.
C#CCOCCOCCOCCNc1nc(N2CCN(C(=O)[C@H]([C@@H](C)CC)n3cc([C@@H](N)CC(C)C)nn3)CC2)nc(N2CCN(C(=O)[C@H](Cc3cc4ccccc4[nH]3)n3cc([C@@H](N)C(C)CC)nn3)CC2)n1 (stereo not given in full)	37.0	/	/	.	/	184.0	227.0	90.0	.
O=C(C1CC1)N1CCC(c2nc(-c3ccc(S(=O)(=O)N4CCCC4)cc3)no2)CC1	.	.	.	.	.	.	/	/	/
CCc1nc(NCCO)c(C#N)c2c1CSC(C)(C)C2	.	.	.	50[inhibitor]	.	.	.	.	.
COc1ccc(/C=N/NC(=O)Cn2cnc3c2c(=O)n(C)c(=O)n3C)c(OC)c1OC	.	.	.	71.0[inhibitor]	.	.	.	.	.
CN(C(=O)COC(=O)c1ccccc1NCc1ccco1)c1c(N)n(Cc2ccccc2)c(=O)[nH]c1=O	/	.	.	/	.	/	/	/	/
O=C(CSc1nc2cc(Cl)ccc2s1)NC(=O)NCc1ccco1	.	.	.	81[inhibitor]	.	.	.	.	.
C=CCn1c(SCC(=O)Nc2ccc(OC)cc2)nc2c([nH]c3ccccc32)c1=O	.	.	.	.	.	.	/	/	/
CN(C)CCCN(C(=O)c1ccc(S(=O)(=O)N2CCCCCC2)cc1)c1nc2ccc(F)cc2s1	.	.	.	.	.	158.0	.	.	.
COc1cc2c(cc1OC)[C@@H](NC(=O)CCC1CCCCC1)[C@H](O)C2	/	.	.	/	.	/	/	/	/
Cc1nn2c(C(F)(F)F)c3c(nc2c1-c1ccccc1)CCC3	.	.	.	1.0[inhibitor]	.	/	.	.	.
COc1ccccc1CNc1nc(-c2cc(C)n(C)c2C)cs1	.	.	.	.	.	-7.0[inhibitor]	.	.	.
CCCCNC(=S)NNC(=O)c1sccc1C	.	.	.	.	.	.	/	/	/
COc1ccc(C(=O)N/C(=C\c2cc(OC)c(OC)cc2[N+](=O)[O-])C(=O)NCC(=O)O)cc1	.	.	.	.	.	.	/	/	/
